Data taken from ChEMBL document CHEMBL4808148, “HDAC6 screening dataset using tau-based substrate in an enzymatic assay yields selective inhibitors and activators” (2021).
Screen size: about 5,600 compounds; about 150 (2.7%) showed an effect of 50% or more. Many of the other results were omitted from the sample, so strong results are more common in it than they were.

Columns and labels:
[1] = target: T1, Protein deacetylase HDAC6 (Homo sapiens) (UniProt Q9UBN7); conditions: at 10 µM
T1 sequence (whole entry): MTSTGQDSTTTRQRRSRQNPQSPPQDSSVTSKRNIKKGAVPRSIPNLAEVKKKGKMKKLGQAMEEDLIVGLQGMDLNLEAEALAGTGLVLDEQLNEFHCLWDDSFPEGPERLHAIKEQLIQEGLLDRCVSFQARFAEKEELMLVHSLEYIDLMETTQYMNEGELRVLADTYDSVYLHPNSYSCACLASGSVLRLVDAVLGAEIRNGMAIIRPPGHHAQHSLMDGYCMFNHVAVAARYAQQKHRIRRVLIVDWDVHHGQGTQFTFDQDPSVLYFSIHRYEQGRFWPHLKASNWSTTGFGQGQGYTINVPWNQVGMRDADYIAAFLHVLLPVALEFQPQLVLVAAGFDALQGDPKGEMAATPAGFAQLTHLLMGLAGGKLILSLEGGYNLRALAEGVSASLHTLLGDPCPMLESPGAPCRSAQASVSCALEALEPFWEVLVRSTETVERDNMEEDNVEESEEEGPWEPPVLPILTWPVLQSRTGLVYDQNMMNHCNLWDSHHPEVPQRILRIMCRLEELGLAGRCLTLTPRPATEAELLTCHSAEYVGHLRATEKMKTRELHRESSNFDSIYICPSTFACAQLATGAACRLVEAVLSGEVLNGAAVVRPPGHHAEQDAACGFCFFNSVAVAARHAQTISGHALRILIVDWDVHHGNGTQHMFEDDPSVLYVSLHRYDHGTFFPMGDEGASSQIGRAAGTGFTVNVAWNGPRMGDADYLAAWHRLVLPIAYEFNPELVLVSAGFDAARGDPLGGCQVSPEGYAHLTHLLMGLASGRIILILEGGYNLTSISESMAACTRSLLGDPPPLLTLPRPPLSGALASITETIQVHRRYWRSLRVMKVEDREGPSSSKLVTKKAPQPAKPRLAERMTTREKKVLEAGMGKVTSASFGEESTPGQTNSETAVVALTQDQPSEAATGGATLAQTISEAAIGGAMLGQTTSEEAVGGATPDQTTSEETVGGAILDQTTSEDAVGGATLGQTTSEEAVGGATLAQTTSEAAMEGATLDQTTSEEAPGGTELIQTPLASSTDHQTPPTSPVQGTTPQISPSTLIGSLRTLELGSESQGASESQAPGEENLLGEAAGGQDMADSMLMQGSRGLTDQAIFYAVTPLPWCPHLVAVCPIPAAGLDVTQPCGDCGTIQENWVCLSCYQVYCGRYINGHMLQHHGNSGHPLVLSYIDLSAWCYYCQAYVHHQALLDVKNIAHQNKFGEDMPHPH

[2] = target: Protein deacetylase HDAC6 (Homo sapiens) (UniProt Q9UBN7); conditions: at 10 µM; remark: listed apart in the source

Molecule | inhibition [1] | inhibition [2]
CCCCCCCCCCCCCCCC(=O)NCCO | -0.28% | –
CC(=O)NC[C@H]1CN(c2ccc(N3CCN(C(=O)CO)CC3)c(F)c2)C(=O)O1 | -2.46% | –
CC(=O)Nc1ncc([N+](=O)[O-])s1 | -3.88% | –
CC(=O)N(OCc1ccccc1)[C@@H]1c2cc(C#N)ccc2OC(C)(C)[C@H]1O | 0.48% | –
COc1ccc(/C=C\c2cc(OC)c(OC)c(OC)c2)cc1O | -2.33% | –
O=C(O)c1cc(N2N=C(C(F)(F)F)/C(=C/c3ccc(-c4ccccc4)o3)C2=O)ccc1Cl | -1.26% | –
Cc1c(CN2CCN(C(=O)[C@H](C)O)CC2)sc2c(N3CCOCC3)nc(-c3cnc(N)nc3)nc12 | -2.64% | –
O=C(Nc1ccc(O)cc1)c1ccccc1O | 44.6% | –
COc1ccc(C(=O)C2CCN(CC(=O)N(Cc3nc4c(c(=O)[nH]3)COCC4)CC3CC3)CC2)cc1 | -1.1% | –
COc1ccccc1N1CCN(CC(O)COc2cc(OC)c(OC)c(OC)c2)CC1 (configuration not stated) | -4.5% | –
CN1CCc2c(c3ccccc3n2Cc2ccc(C(=O)NO)cc2)C1 | 97% | –
COc1cc2c(NC3CCN(C4CCCCC4)CC3)nc(N3CCCN(C(C)C)CC3)nc2cc1OCCCN1CCCCC1 | -8.06% | –
O=C(Nc1ccc(C(=O)O)c(O)c1)c1ccccc1 | 95.5% | –
O=C(CCCCCCCn1cc(-c2cccnc2)nn1)Nc1ccccc1-c1ccccc1 | -3.08% | –
CCCC(=O)N1CCCN(c2nc(N)c3cc(OC)c(OC)cc3n2)CC1 | 15.5% | –
Cn1cc(/C=C2/C(=O)Nc3cccnc32)c2ccccc21 | 66.2% | –
O=C(O)CCCCN(CCc1ccccc1OCc1ccc(CCc2ccccc2)cc1)Cc1ccc(C(=O)O)cc1 | -4% | –
Oc1cc(O)cc(/C=C/c2ccc(O)c(O)c2)c1 | 74% | –
CCOC(=O)c1ccc(O)cc1 | -0.21% | –
N#Cc1c(N)nc(SCc2ncc[nH]2)c(C#N)c1-c1ccc(O)cc1 | 4.89% | –
O=C(O)c1ccc(CN2CCC(CN[C@@H]3C[C@H]3c3ccccc3)CC2)cc1 | 8.19% | –
COc1cccc(OC)c1-c1cc(C(=O)NC2(C(=O)O)C3CC4CC(C3)CC2C4)nn1-c1ccnc2cc(Cl)ccc12 (configuration not stated) | 0.43% | –

Molecule | inhibition [1] | inhibition [2]
O=C1Nc2ccccc2/C1=C1/Nc2ccccc2/C1=N\O | 36.4% | –
CN(C)C/C=C/C(=O)Nc1ccc(C(=O)Nc2cccc(Nc3ncc(Cl)c(-c4c[nH]c5ccccc45)n3)c2)cc1 | -4.86% | –
CC(C)(C)C(O)/C=C/c1ccc2c(c1)OCO2 (configuration not stated) | 8.28% | –
Cc1nc(-c2ccc(OCC(C)C)c(C#N)c2)sc1C(=O)O | 98.8% | –
CCOC(=O)c1ccc(N2NC(=O)/C(=C/c3ccc([N+](=O)[O-])o3)C2=O)cc1 | 3.77% | –
Oc1ccc(OCc2ccccc2)cc1 | 87% | –
COc1cc(Br)c(S(=O)(=O)Nc2ccc(C(F)(F)F)c(O[C@@H]3CCN(C)C3)c2)cc1OC | -1.99% | –
COc1ccc(CNC(=O)Nc2ncc([N+](=O)[O-])s2)cc1 | 64.8% | –
CC(=O)/N=c1/sc(S(N)(=O)=O)nn1C | 0.67% | –
O=C1[C@@H]2[C@H]3CC[C@H](C3)[C@@H]2C(=O)N1CCCCN1CCN(c2ncccn2)CC1 | 6.98% | –
CC(C)c1ccc2oc3nc(N)c(C(=O)O)cc3c(=O)c2c1 | 99.5% | –
N#C/C(=C\c1ccc(O)c(O)c1)C(=O)Nc1ccccc1 | 93.8% | –
CN(CCc1ccc(Cl)c(Cl)c1)CCN1CCCC1 | 3.41% | –
O=c1c(-c2ccc(O)cc2)coc2cc(O)ccc12 | 76% | –
O=C1c2cccc(O)c2C(=O)c2c(O)cccc21 | -4.52% | –
O=C(Nc1ccc([N+](=O)[O-])cc1Cl)c1cc(Cl)ccc1O | 97% | –
COc1ccc2c(c1)C(C(=O)N(Cc1ccc(N(C)C)cc1)c1ccc(C(C)C)cc1)CCC2 (configuration not stated) | -3.38% | –
CCNC(=O)/C=C/c1cccc(Br)c1 | 11.1% | –
Cc1ccc(-c2ccc(F)cc2COc2ccc(CCC(=O)O)cc2)cc1 | 2.57% | –
COc1ccc(-c2cc(=O)c3c(O)cc(O[C@@H]4O[C@H](CO[C@@H]5O[C@@H](C)[C@H](O)[C@@H](O)[C@H]5O)[C@@H](O)[C@H](O)[C@H]4O)cc3o2)cc1O | 8.42% | –
CC/C(=C(\c1ccc(O)cc1)c1ccc(OCCNC)cc1)c1ccccc1 | -2.91% | –
CCCCOc1nc(N)c2c(n1)N(Cc1cccc(CN3CCCC3)c1)CC(=O)N2 | 3.13% | –

Molecule | inhibition [1] | inhibition [2]
Cc1cc(Cl)ccc1OCCCC(=O)NO | 87.1% | –
O=C(c1cc(C2CC2)on1)N(C1CCCCC1)C1CCCCC1 | 9.33% | –
CSc1cc2c(cc1C(F)(F)F)N(C(=O)Nc1cccnc1)CC2 | 1.32% | –
c1ccc(N2CCN(Cc3nc4ccccc4[nH]3)CC2)nc1 | 1.74% | –
Cc1cc(O)c2c(c1)C(=O)c1cccc(O)c1C2=O | 6.5% | –
O[C@H]1CC[C@H](Nc2nc(-c3ccccc3)nc3[nH]ccc23)CC1 | 2.15% | –
CCCn1c(=O)c2[nH]c(-c3cnn(Cc4cccc(C(F)(F)F)c4)c3)nc2n(CC)c1=O | 2.86% | –
COC(=O)c1ccc(O)cc1 | 11.4% | –
N#Cc1ccc(-c2ccc(S(=O)(=O)Nc3cccc(N)n3)cc2)cc1 | 2.23% | –
O=C(N/N=C/c1ccccc1O)c1ccccc1O | 77.3% | –
Nc1nc(N)c2nc(-c3ccccc3)c(N)nc2n1 | 22% | –
C[C@H](NCc1ccc(OCc2cccc(F)c2)cc1)C(N)=O | 88.8% | –
N#C/C(=C\c1ccc(O)c(O)c1)C(N)=O | 18.8% | –
Cc1cc(N2CCOCC2)ccc1Nc1nc(NC2CCCCC2)c2nc[nH]c2n1 | -0.21% | –
CCCCOC(=O)c1cc2c(cn1)[nH]c1ccccc12 | 36% | –
COc1cc2ncc(-c3ccccc3)nc2cc1OC | 97.5% | –
CC1CCc2c(cc(Br)c(F)c2Br)N1C=O (configuration not stated) | 3.01% | –
O=C(O)CC/C=C\C[C@@H]1CO[C@H](c2ccccc2Cl)O[C@@H]1c1ccccc1O | 11.4% | –
CC(=O)Nc1ccc(C(=O)O)cc1 | -3.9% | –
N[C@H](Cc1c[nH]cn1)C(=O)O | 5.27% | –
COc1cc(/C=C/c2ccc(OC)cc2OC)cc(OC)c1 | 19.4% | –
CN1CC(=O)N=C1NC(=O)Nc1cccc(Cl)c1 | 90.4% | –

Molecule | inhibition [1] | inhibition [2]
CCN1C(=O)CNc2ncc(-c3ccc(-c4nc[nH]n4)nc3C)nc21 | 0.29% | –
COC(=O)C1=C(C)NC(C)=C(C(=O)OC/C=C/c2ccccc2)C1c1cccc([N+](=O)[O-])c1 (configuration not stated) | -8.71% | –
Cc1ccc(C)c(OCCCC(C)(C)C(=O)O)c1 | 4.07% | –
N#Cc1cc(F)cc(-c2nc(-c3ccc(F)cn3)no2)c1 | 42% | –
CC(=O)N[C@H]1[C@H]([C@H](O)[C@H](O)CO)O[C@](O)(C(=O)O)C[C@@H]1O | -7.16% | –
N#C/C(=C\c1cccn1S(=O)(=O)c1cccc([N+](=O)[O-])c1)S(=O)(=O)c1ccc(F)cc1 | 6.35% | –
Cc1nccc2[nH]c(=O)ccc12 | -0.8% | –
Oc1ccc2c(c1)CC[C@H](c1ccccc1)[C@@H]2c1ccc(OCCN2CCCC2)cc1 | -2.46% | –
CSC1SC[C@H]2C(=O)N(C)[C@@H](C(C)C)C(=O)OC[C@@H](NC(=O)c3cnc4ccccc4n3)C(=O)N[C@@H](C)C(=O)N(C)[C@@H]1C(=O)N(C)[C@@H](C(C)C)C(=O)OC[C@@H](NC(=O)c1cnc3ccccc3n1)C(=O)N[C@@H](C)C(=O)N2C (some centres not stated) | -2.22% | –
CSc1ccc(C(=O)N[C@@H]2CCCC[C@@H]2NC(=O)CNC(=O)c2cc(C(F)(F)F)ccc2NC(=O)NC(C)C)cc1 | -5.32% | –
BISMUTH SUBGALLATE, CHEMBL1592101 | – | -3.52%
O=C1c2ccccc2C(=O)C1c1ccc(Cl)cc1 | -0.61% | –
Cc1cccc(C)c1NC(=O)/N=C1\CCCN1C | -2.32% | –
Nc1nccc(/C=C/c2ccccc2)n1 | 96.2% | –
O=C(/C=C/c1ccc(O)c2c1[C@@H](C(=O)O[C@H](Cc1ccc(O)c(O)c1)C(=O)O)[C@H](c1ccc(O)c(O)c1)O2)O[C@H](Cc1ccc(O)c(O)c1)C(=O)O | 3.93% | –
C#C[C@]1(OC(C)=O)CC[C@H]2[C@@H]3CCC4=C/C(=N/O)CC[C@@H]4[C@H]3CC[C@@]21CC | 5.83% | –
O=C(O)COc1cccc(CN(Cc2ccc(-n3cccn3)cc2)S(=O)(=O)c2cccnc2)c1 | 0.4% | –
Cc1ccc(S(=O)(=O)NCc2ccccc2)cc1 | -1.3% | –
N[C@@H]1c2cccnc2[C@H](OC(=O)N2CCC(n3c(=O)[nH]c4ncccc43)CC2)CC[C@H]1c1cccc(F)c1F | -1.43% | –
CC(C)Oc1ccc2c(=O)c3cc(C(=O)O)ccc3oc2c1 | 76.3% | –
Cn1nnc(-c2ccc(-c3ccc(N4C[C@H](CO)OC4=O)cc3F)cn2)n1 | 86.8% | –
O=C(O)c1ccc2nc(-c3cc(Cl)cc(Cl)c3)oc2c1 | 99.2% | –

Molecule | inhibition [1] | inhibition [2]
hemin, CHEMBL5308479 | – | 13.1%
N[C@@H](C(=O)O)c1ccc(O)c(C(=O)O)c1 | -2.24% | –
COC(=O)[C@H](NC(=O)c1cc(-c2ccccc2)nc2ccccc12)c1ccccc1 | 0.79% | –
COc1ccccc1C(=O)Nc1cccc(NC(=O)c2cccc(C)c2)c1 | 8.47% | –
O=C(Nc1ccc2[nH]ccc2c1)c1ccccc1 | 49.3% | –
COc1cc(C(=O)N(CCC2CCCN2C)C/C(C)=C/c2ccccc2F)cc(OC)c1OC (configuration not stated) | -2.86% | –
CC(=O)C1=C(O)C=C2Oc3c(C(C)=O)c(O)c(C)c(O)c3[C@@]2(C)C1=O | -7.8% | –
CCCCCCCCCCCCCCCC(=O)OC[C@H](COP(=O)([O-])OCC[N+](C)(C)C)OC(=O)CCCCCCCCCCCCCCC | -0.71% | –
COc1ccc(Oc2c(Cl)cnn(C3c4ccccc4-c4ccccc43)c2=O)cc1 | 3.12% | –
CC(C)[C@@H](CS(=O)(=O)C(C)C)N1C(=O)[C@@](C)(CC(=O)O)C[C@H](c2cccc(Cl)c2)[C@H]1c1ccc(Cl)cc1 | -1.54% | –
CCc1nc(C(N)=O)c(Nc2ccc(N3CCC(N4CCN(C)CC4)CC3)c(OC)c2)nc1NC1CCOCC1 | 0.8% | –
COc1ccc(-c2cc(=O)c3c(OC)c(OC)c(OC)c(OC)c3o2)cc1 | -4.13% | –
COc1ccc(C(C)=O)c(O)c1 | 0.72% | –
O=C1COc2c(CCNCCN(C(=O)CCNCCc3ccc(Cl)c(Cl)c3)C3CCCCC3)ccc(O)c2N1 | 3.6% | –
COc1ccc(C(=O)NCc2ccc(OCCN(C)C)cc2)cc1OC | -3.31% | –
CCCCOc1ccc(C(=O)CCN2CCCCC2)cc1 | -4.56% | –
N=C(N)NCCC[C@H](N)C(=O)NCC(=O)N[C@@H](CC(=O)O)C(=O)N[C@@H](CO)C(=O)O | 5.37% | –
CCN(CC)CCn1c(=O)c(Cc2ccc(OC)cc2)nc2ccccc21 | -4.21% | –
Cc1cc(=O)oc2cc(O)ccc12 | -0.81% | –
